Measured values: PubChem BioAssay (NCATS)
Inconclusive results are not listed. Entries that show only a call come without a potency. Unmarked numbers belong to inactive results. Active and inactive are the calls of the source. Calls follow the shape of the dose curve; as a rule, active = well fitted curve in the direction sought with a large enough effect; inconclusive = small, poorly fitted or top-dose-only effect, or another doubt; inactive = no such curve, though single readings can be large; an effect the other way counts as inactive or inconclusive.

How the values were obtained:
[1] = target: Aldehyde dehydrogenase, mitochondrial (Homo sapiens) (UniProt P05091); assay: qHTS for Inhibitors of the Aldehyde Dehydrogenase Family (ALDH2) Primary screen (AID 2061308); also: nearly all actives have a fitted effect of over 55% in size
[2] = target: Retinaldehyde dehydrogenase 3 (Homo sapiens) (UniProt P47895); assay: qHTS for Inhibitors of the Aldehyde Dehydrogenase Family (ALDH1A3) Primary screen (AID 2061315)

| SMILES | Potency [1] | Potency [2] | activity change, negative = inhibition [1] | activity change, negative = inhibition [2] |
| --- | --- | --- | --- | --- |
| CC(C)=CCC[C@](C)(O)[C@H]1CC[C@]2(C)[C@@H]1[C@H](O)CC1[C@@]3(C)CC[C@H](O)C(C)(C)[C@@H]3[C@@H](O[C@@H]3O[C@H](CO)[C@@H](O)[C@H](O)[C@H]3O[C@@H]3O[C@H](CO)[C@@H](O)[C@H](O)[C@H]3O)C[C@]12C (stereo not given in full) | inactive | inactive |  |  |
| O=C1[C@H](O[C@@H]2O[C@H](CO)[C@@H](O)[C@H](O)[C@H]2O)Oc2ccccc2N1O | inactive | inactive |  |  |
| COc1cc(/C=C/C(=O)O)ccc1O[C@@H]1O[C@H](CO)[C@@H](O)[C@H](O)[C@H]1O[C@@H]1OC[C@](O)(CO)[C@H]1O | inactive | inactive |  |  |
| CC(C)C(NC(=O)c1ccc(O)cc1)C(=O)N1CCCC1C(=O)Nc1c(O)cccc1C(=O)O (stereo not given) | inactive | inactive |  |  |
| CC1CCC2C(C)(C)[C@H](O)CC[C@]2(C)C12Cc1c(O)cc3c(c1O2)CN(C(CCC(=O)O)C(=O)O)C3=O (stereo not given in full) | inactive | inactive |  |  |
| C[C@@H]1C[C@@H]([C@@H](O)C(C)(C)O)O[C@H]2C[C@@]3(C)C(=C12)C[C@H](O)[C@H]1[C@@]2(C)CCC(=O)C(C)(C)C2CC[C@@]13C (stereo not given in full) | inactive | inactive |  |  |
| C=C(C)C(=O)OC1CC(CO)CCC/C(CO)=C/C2OC(=O)C(=C)C21 (stereo not given) | inactive | inactive |  |  |
| CC1(CO)CCCC2(C)C1C(OC(=O)c1ccccc1)CC1C(=O)OCC12O (stereo not given) | inactive | inactive |  |  |
| Cc1cc2c(c(=O)o1)C=C1CC[C@H]([C@H](C)Cn3cnc(=N)c4[nH]cnc43)C[C@@H]1O2 | inactive | inactive |  |  |
| CC1OC(O[C@@H]2[C@H](O)[C@@H](OC3OC(CO)C(O)C(O)C3O)[C@H](OC(=O)[C@]34CCC(C)(C)C[C@H]3C3=CCC5[C@@]6(C)CC[C@H](O[C@@H]7O[C@H](C(=O)O)[C@@H](O)[C@H](O[C@@H]8OC[C@@H](O)[C@H](O)[C@H]8O)[C@H]7O[C@@H]7O[C@H](CO)[C@H](O)[C@H](O)[C@H]7O)[C@@](C)(C=O)C6CC[C@@]5(C)[C@]3(C)C[C@H]4O)O[C@@H]2C)C(O)C(O)C1OC1OCC(O)C(O)C1O (stereo not given in full) |  |  | 2.11% [at 11.2 µM] | 11.9% [at 11.2 µM] |
